# Source: PubChem BioAssay
# Values without a mark were called inactive. Activity calls are given as the source filed them.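 The calls were made as follows, unless noted: active = normalized viability below 100% at a tested concentration; inactive = the rest.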
# What was measured:
# [1] = ovarian cancer cell viability with rucaparib, profiling panel, oncology-focused library, rucaparib conditional (AID 1508598); details: patient-derived ovarian cancer cells, CellTiter-Glo viability, 144 h, hits give low values
# [2] = molecular target: NAD(+) hydrolase SARM1 (Homo sapiens) (UniProt Q6SZW1); assay: SARM1 TIR NADase inhibitors, cell lysate, NAD-Glo luminescence (AID 1508614;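 active = compound whose remaining NAD level is above about 45 nM, limit read from the data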;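 also: higher remaining NAD means stronger inhibition of SARM1 NADase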); details: SAM-TIR HEK293T lysate NADase, at 1 µM, hits give high values
# [3] = at 5 µM, OCI-P5x cells, with rucaparib 20 µM, 100% = cells with rucaparib alone
# [4] = at 5 µM, OCI-P5x cells, without rucaparib
# [5] = at 0.000305 µM, OCI-C5x cells, with rucaparib 10 µM, 100% = cells with rucaparib alone
# [6] = at 0.000305 µM, OCI-C5x cells, without rucaparib
# [7] = at 0.000305 µM, OCI-P5x cells, with rucaparib 20 µM, 100% = cells with rucaparib alone
# [8] = at 0.000305 µM, OCI-P5x cells, without rucaparib
# [9] = at 0.00122 µM, OCI-C5x cells, with rucaparib 10 µM, 100% = cells with rucaparib alone
# [10] = at 0.00122 µM, OCI-C5x cells, without rucaparib
# [11] = at 0.00122 µM, OCI-P5x cells, with rucaparib 20 µM, 100% = cells with rucaparib alone
# [12] = at 0.00122 µM, OCI-P5x cells, without rucaparib
# [13] = at 0.00488 µM, OCI-C5x cells, with rucaparib 10 µM, 100% = cells with rucaparib alone
# [14] = at 0.00488 µM, OCI-C5x cells, without rucaparib
# [15] = at 0.00488 µM, OCI-P5x cells, with rucaparib 20 µM, 100% = cells with rucaparib alone
# [16] = at 0.00488 µM, OCI-P5x cells, without rucaparib
# [17] = at 0.0195 µM, OCI-C5x cells, with rucaparib 10 µM, 100% = cells with rucaparib alone
# [18] = at 0.0195 µM, OCI-C5x cells, without rucaparib
# [19] = at 0.0195 µM, OCI-P5x cells, with rucaparib 20 µM, 100% = cells with rucaparib alone
# [20] = at 0.0195 µM, OCI-P5x cells, without rucaparib
# [21] = at 0.0781 µM, OCI-C5x cells, with rucaparib 10 µM, 100% = cells with rucaparib alone
# [22] = at 0.0781 µM, OCI-C5x cells, without rucaparib
# [23] = at 0.0781 µM, OCI-P5x cells, with rucaparib 20 µM, 100% = cells with rucaparib alone
# [24] = at 0.0781 µM, OCI-P5x cells, without rucaparib
# [25] = at 0.313 µM, OCI-C5x cells, with rucaparib 10 µM, 100% = cells with rucaparib alone
# [26] = at 0.313 µM, OCI-C5x cells, without rucaparib
# [27] = at 0.313 µM, OCI-P5x cells, with rucaparib 20 µM, 100% = cells with rucaparib alone
# [28] = at 0.313 µM, OCI-P5x cells, without rucaparib
# [29] = at 1.25 µM, OCI-C5x cells, with rucaparib 10 µM, 100% = cells with rucaparib alone
# [30] = at 1.25 µM, OCI-C5x cells, without rucaparib
# [31] = at 1.25 µM, OCI-P5x cells, with rucaparib 20 µM, 100% = cells with rucaparib alone
# [32] = at 1.25 µM, OCI-P5x cells, without rucaparib
# [33] = at 5 µM, OCI-C5x cells, with rucaparib 10 µM, 100% = cells with rucaparib alone
# [34] = at 5 µM, OCI-C5x cells, without rucaparib
# Chain of NAD(+) hydrolase SARM1 (Homo sapiens) (Q6SZW1 whole entry, looked up): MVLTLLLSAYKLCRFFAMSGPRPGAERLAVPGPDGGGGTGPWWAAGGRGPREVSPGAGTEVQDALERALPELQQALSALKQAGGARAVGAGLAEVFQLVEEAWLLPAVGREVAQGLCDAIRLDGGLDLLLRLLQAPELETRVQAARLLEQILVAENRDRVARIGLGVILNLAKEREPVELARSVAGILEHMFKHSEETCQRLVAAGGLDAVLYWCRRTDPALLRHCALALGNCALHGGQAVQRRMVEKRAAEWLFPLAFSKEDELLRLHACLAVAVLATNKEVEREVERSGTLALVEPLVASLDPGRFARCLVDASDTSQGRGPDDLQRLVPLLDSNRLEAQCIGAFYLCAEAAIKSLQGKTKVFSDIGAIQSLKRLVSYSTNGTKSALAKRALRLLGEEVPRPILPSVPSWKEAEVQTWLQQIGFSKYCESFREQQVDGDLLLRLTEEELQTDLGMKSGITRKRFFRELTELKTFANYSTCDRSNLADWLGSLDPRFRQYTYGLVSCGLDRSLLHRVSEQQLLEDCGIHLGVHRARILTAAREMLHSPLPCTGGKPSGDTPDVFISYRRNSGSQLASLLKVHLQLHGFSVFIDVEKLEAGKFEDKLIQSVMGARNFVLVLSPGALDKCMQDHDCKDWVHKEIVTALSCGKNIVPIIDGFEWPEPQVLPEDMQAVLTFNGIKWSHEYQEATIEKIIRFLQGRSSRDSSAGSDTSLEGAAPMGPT
compound,measurement,setting,value
COc1cc(=C2C=c3ccccc3=N2)[nH]/c1=C\c1[nH]c(C)cc1C,viability,[1]; [3],1.33% (active)
same,viability,[1]; [4],3.6% (active)
Cc1[nH]c(C=C2C(=O)Nc3ccc(S(=O)(=O)Cc4c(Cl)cccc4Cl)cc32)c(C)c1C(=O)N1CCC[C@@H]1CN1CCCC1,viability,[1]; [5],124%
same,viability,[1]; [6],124%
same,viability,[1]; [7],74% (active)
same,viability,[1]; [8],47.4% (active)
same,viability,[1]; [9],122%
same,viability,[1]; [10],115%
same,viability,[1]; [11],87.5% (active)
same,viability,[1]; [12],57.1% (active)
same,viability,[1]; [13],116%
same,viability,[1]; [14],121%
same,viability,[1]; [15],105%
same,viability,[1]; [16],101%
same,viability,[1]; [17],107%
same,viability,[1]; [18],111%
same,viability,[1]; [19],93.6% (active)
same,viability,[1]; [20],91.6% (active)
same,viability,[1]; [21],106%
same,viability,[1]; [22],113%
same,viability,[1]; [23],96% (active)
same,viability,[1]; [24],89.5% (active)
same,viability,[1]; [25],123%
same,viability,[1]; [26],110%
same,viability,[1]; [27],93% (active)
same,viability,[1]; [28],94.4% (active)
same,viability,[1]; [29],122%
same,viability,[1]; [30],136%
same,viability,[1]; [31],90.6% (active)
same,viability,[1]; [32],87% (active)
same,viability,[1]; [33],109%
same,viability,[1]; [34],116%
same,viability,[1]; [3],1.25% (active)
same,viability,[1]; [4],52.5% (active)
CCCCCOC(=O)Nc1nc(=O)n([C@@H]2O[C@H](C)[C@@H](O)C2O)cc1F (stereo not given in full),viability,[1]; [5],114%
same,viability,[1]; [6],111%
same,viability,[1]; [7],115%
same,viability,[1]; [8],116%
same,viability,[1]; [9],119%
same,viability,[1]; [10],120%
same,viability,[1]; [11],123%
same,viability,[1]; [12],115%
same,viability,[1]; [13],111%
same,viability,[1]; [14],126%
same,viability,[1]; [15],115%
same,viability,[1]; [16],123%
same,viability,[1]; [17],126%
same,viability,[1]; [18],113%
same,viability,[1]; [19],115%
same,viability,[1]; [20],123%
same,viability,[1]; [21],101%
same,viability,[1]; [22],111%
same,viability,[1]; [23],121%
same,viability,[1]; [24],118%
same,viability,[1]; [25],106%
same,viability,[1]; [26],109%
same,viability,[1]; [27],115%
same,viability,[1]; [28],123%
same,viability,[1]; [29],105%
same,viability,[1]; [30],117%
same,viability,[1]; [31],113%
same,viability,[1]; [32],116%
same,viability,[1]; [33],107%
same,viability,[1]; [34],114%
same,viability,[1]; [3],121%
same,viability,[1]; [4],122%
CO[C@H]1/C=C\C=C(\C)C(=O)NC2=CC(=O)C(NCCN(C)C)=C(C[C@@H](C)C[C@H](OC)[C@H](O)[C@@H](C)/C=C(\C)[C@@H]1OC(N)=O)C2=O,viability,[1]; [5],108%
same,viability,[1]; [6],108%
same,viability,[1]; [7],120%
same,viability,[1]; [8],116%
same,viability,[1]; [9],109%
same,viability,[1]; [10],109%
same,viability,[1]; [11],114%
same,viability,[1]; [12],114%
same,viability,[1]; [13],107%
same,viability,[1]; [14],107%
same,viability,[1]; [15],117%
same,viability,[1]; [16],117%
same,viability,[1]; [17],118%
same,viability,[1]; [18],82.9% (active)
same,viability,[1]; [19],50.4% (active)
same,viability,[1]; [20],17.3% (active)
same,viability,[1]; [21],91.8% (active)
same,viability,[1]; [22],27.4% (active)
same,viability,[1]; [23],17.4% (active)
same,viability,[1]; [24],9.22% (active)
same,viability,[1]; [25],26.5% (active)
same,viability,[1]; [26],10.1% (active)
same,viability,[1]; [27],7.13% (active)
same,viability,[1]; [28],5.68% (active)
same,viability,[1]; [29],7.91% (active)
same,viability,[1]; [30],4.98% (active)
same,viability,[1]; [31],6.01% (active)
same,viability,[1]; [32],3.54% (active)
same,viability,[1]; [33],8.19% (active)
same,viability,[1]; [34],4.12% (active)
same,viability,[1]; [3],4.71% (active)
same,viability,[1]; [4],2.66% (active)
Cc1ncc(COP(=O)([O-])[O-])c(CN(CCN(CC(=O)[O-])Cc2c(COP(=O)([O-])[O-])cnc(C)c2[O-])CC(=O)[O-])c1[O-].[H+].[H+].[H+].[Mn+2].[Na+].[Na+].[Na+],remaining NAD,[2],10 nM
CC(C)(C(=O)NCC(F)(F)C(F)(F)F)C(=O)N[C@H]1C(=O)Nc2ccccc2-c2ccccc21,viability,[1]; [5],111%
same,viability,[1]; [6],114%
same,viability,[1]; [7],103%
same,viability,[1]; [8],105%
same,viability,[1]; [9],106%
same,viability,[1]; [10],111%
same,viability,[1]; [11],103%
same,viability,[1]; [12],104%
same,viability,[1]; [13],114%
same,viability,[1]; [14],117%
same,viability,[1]; [15],99.5% (active)
same,viability,[1]; [16],94.4% (active)
same,viability,[1]; [17],110%
same,viability,[1]; [18],117%
same,viability,[1]; [19],85.5% (active)
same,viability,[1]; [20],90.2% (active)
same,viability,[1]; [21],119%
same,viability,[1]; [22],119%
same,viability,[1]; [23],92% (active)
same,viability,[1]; [24],91.6% (active)
same,viability,[1]; [25],116%
same,viability,[1]; [26],107%
same,viability,[1]; [27],85.7% (active)
same,viability,[1]; [28],85.2% (active)
same,viability,[1]; [29],114%
same,viability,[1]; [30],113%
same,viability,[1]; [31],82.5% (active)
same,viability,[1]; [32],82% (active)
same,viability,[1]; [33],117%
same,viability,[1]; [34],108%
same,viability,[1]; [3],72% (active)
same,viability,[1]; [4],76.9% (active)
COc1cc([C@H]2c3cc4c(cc3[C@@H](O[C@@H]3O[C@@H]5CO[C@@H](C)O[C@H]5[C@H](O)[C@@H]3O)[C@H]3COC(=O)[C@H]23)OCO4)cc(OC)c1O,viability,[1]; [5],115%
same,viability,[1]; [6],108%
same,viability,[1]; [7],99.3% (active)
same,viability,[1]; [8],97.3% (active)
same,viability,[1]; [9],108%
same,viability,[1]; [10],103%
same,viability,[1]; [11],96.5% (active)
same,viability,[1]; [12],90.8% (active)
same,viability,[1]; [13],123%
same,viability,[1]; [14],100%
same,viability,[1]; [15],101%
same,viability,[1]; [16],101%
same,viability,[1]; [17],112%
same,viability,[1]; [18],103%
same,viability,[1]; [19],98.6% (active)
same,viability,[1]; [20],97.4% (active)
same,viability,[1]; [21],106%
same,viability,[1]; [22],95.6% (active)
same,viability,[1]; [23],99.3% (active)
same,viability,[1]; [24],98.6% (active)
same,viability,[1]; [25],75.1% (active)
same,viability,[1]; [26],64.7% (active)
same,viability,[1]; [27],99.1% (active)
same,viability,[1]; [28],82% (active)
same,viability,[1]; [29],72% (active)
same,viability,[1]; [30],61.6% (active)
same,viability,[1]; [31],79.8% (active)
same,viability,[1]; [32],42.6% (active)
same,viability,[1]; [33],38.1% (active)
same,viability,[1]; [34],29.3% (active)
same,viability,[1]; [3],55.2% (active)
same,viability,[1]; [4],26.7% (active)
COc1ccc(C2=N[C@@H](c3ccc(Cl)cc3)[C@H](c3ccc(Cl)cc3)N2C(=O)N2CCNC(=O)C2)c(OC(C)C)c1,viability,[1]; [5],118%
same,viability,[1]; [6],104%
same,viability,[1]; [7],90.9% (active)
same,viability,[1]; [8],90.5% (active)
same,viability,[1]; [9],117%
same,viability,[1]; [10],104%
same,viability,[1]; [11],94.2% (active)
same,viability,[1]; [12],89.4% (active)
same,viability,[1]; [13],122%
same,viability,[1]; [14],106%
same,viability,[1]; [15],97.7% (active)
same,viability,[1]; [16],95.5% (active)
same,viability,[1]; [17],106%
same,viability,[1]; [18],100%
same,viability,[1]; [19],96.2% (active)
same,viability,[1]; [20],95.8% (active)
same,viability,[1]; [21],113%
same,viability,[1]; [22],99.5% (active)
same,viability,[1]; [23],100%
same,viability,[1]; [24],96.7% (active)
same,viability,[1]; [25],97.4% (active)
same,viability,[1]; [26],101%
same,viability,[1]; [27],104%
same,viability,[1]; [28],99.4% (active)
same,viability,[1]; [29],93.7% (active)
same,viability,[1]; [30],100%
same,viability,[1]; [31],97.7% (active)
same,viability,[1]; [32],101%
same,viability,[1]; [33],84.5% (active)
same,viability,[1]; [34],95.4% (active)
same,viability,[1]; [3],89.7% (active)
same,viability,[1]; [4],91.3% (active)
